High-throughput results: PubChem BioAssay, several laboratories
This is a sample that favours compounds with a hit; in the whole collection about 2.8% have one here.
esBAF inh: inhibitors of esBAF chromatin remodeling in mouse ES cells | Bmi1-luciferase knock-in reporter, 24 h; 100% = twice the neutral-well signal | reporter increase, % at 12.5 µM | AID 602393 | 350,000 compounds, 2% hits; in the data active = activation above about 40%;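 note: 0% = median of the plate's neutral control wells and 100% = double that signal; a rise in the Bmi1 reporter signal indicates esBAF inhibition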
GAA850 FXN act: frataxin GAA850 promoter activation | HEK293 lucGAA850 FXN promoter luciferase reporter, 24 h; percent of 10 µM SAHA response | activation, % at 6 µM | 360,000 compounds, 0.56% hits | AID 540364;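 active = activation above the average of all compounds screened plus 3 SD, cutoff fixed separately per campaign, cut at about 7.5% in these data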;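 note: 0% = DMSO wells and 100% = 10 µM SAHA wells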
Wnt bcat act: activators of Wnt/beta-catenin signaling | Wnt/beta-catenin reporter cell assay, activator, plate reader | activation, % at 9.35 µM | 300,000 compounds, 1.2% hits | AID 743398; in the data active = activation above about 30%, passing the limit was not always enough;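 note: 0% = neutral control wells and 100% = positive control wells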
MITF act: MITF TRPM1 promoter activation in melanoma cells; SK-MEL-5 TRPM1-promoter luciferase, 24 h; % of positive control, neutral wells = 0; 300,000 compounds, 0.75% hits; AID 588334; activation, % at 12.5 µM;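 active = mean activation of at least 80% with every replicate also reaching 80%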;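 note: 0% = neutral control wells and 100% = parthenolide positive control wells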
GAA30 counter: GAA30 FXN promoter activation counter-screen | HEK293 lucGAA30 FXN promoter luciferase, 24 h; DMSO = 0%, 5 µM ipriflavone = 100% | shares compounds with GAA850 FXN act | 1,900 compounds, 66% hits | activation, % at 6 µM;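 active = mean activation above the mean of solvent-only control wells plus 3 SD, cut at about 22% in these data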;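 note: counterscreen of GAA850 promoter hits where activity marks nonselective or luminescence artifacts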
GAA850 confirm: confirmation of GAA850 frataxin (FXN) promoter activators. HEK293 lucGAA850 FXN promoter luciferase reporter, 24 h; 100% = activation by SAHA. activation, % at 6 µM. AID 588351. 1,900 compounds, 86% hits. shares compounds with GAA850 FXN act;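 active = mean activation above a set limit taken from the primary screen, cut at about 8% in these data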;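 note: 0% = DMSO wells and 100% = 10 µM SAHA wells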
An asterisk follows results filed as active; ? = inconclusive; / = not tested or not shown.

SMILES	esBAF inh	GAA850 FXN act	Wnt bcat act	MITF act	GAA30 counter	GAA850 confirm
O=[N+]([O-])c1ccc(Sc2nc3ccccc3o2)c([N+](=O)[O-])c1	-37	16*	4	-87	-25	46*
Cc1ccccc1OCC(=O)Nc1ccccc1-c1ccccc1NC(=O)COc1ccccc1C	/	15*	/	-12	15	11*
Oc1ccc(Nc2nc(-c3ccc(O)cc3)cs2)cc1	/	-4	/	15	/	/
O=C(NCC[C@H]1CC[C@@H](NS(=O)(=O)c2cccc(F)c2)[C@H](CO)O1)C1CCC1	-2	/	/	/	/	/
O=C(CSC(=S)N1CCSCC1)c1ccc(Cl)cc1	/	9.8*	6	82*	114*	42*
COc1cccc(-c2nc(-c3cccs3)no2)c1	-53	4	-1	13	/	/
CCCC#Cc1ccc2c(c1)O[C@@H](CN(C)C(=O)NC(C)C)[C@H](C)CN([C@@H](C)CO)S2(=O)=O	3	/	/	/	/	/
CCCCOC(=O)c1ccc(O)cc1	-12	4	-1	24	/	/
O=C(Nc1cc2c(cc1Cl)OCCCO2)c1ccccc1	57*	8.8*	11	60	107*	41*
CO[C@@H]1CN(C)C(=O)c2ccc(NC(C)=O)cc2OC[C@@H](C)N(C(=O)C2CC2)C[C@@H]1C	6	/	/	/	/	/
COc1cc(/C=N/Nc2ccccn2)ccc1OCC(C)C	?	7.8*	7	90*	87*	38*
C[C@@H]1CN([C@H](C)CO)C(=O)c2cccc(NC(=O)c3ccc(-c4nccs4)cc3)c2O[C@H]1CN(C)Cc1ccc(C(F)(F)F)cc1	16	/	/	/	/	/
COc1ccc(-c2csc(-n3ncc(-c4cccs4)c3N)n2)cc1	2	-1	/	9	/	/
O=C(Nc1ccc(Br)cn1)c1cccc2ccccc12	/	-3	-7	/	/	/
COc1ccc(Cn2nnnc2CN(Cc2cc3cccc(C)c3[nH]c2=O)C2CCCC2)cc1	-2	7.8*	-1	-3	18	6
C/C=C/c1ccc2c(c1)O[C@H](CN(C)C(=O)c1ccccc1F)[C@@H](C)CN([C@H](C)CO)S2(=O)=O	-6	/	/	/	/	/
CCOC(=O)c1c(-c2ccc(C)cc2)csc1NC(=S)NC(=O)c1ccccc1	-3	2	-16	/	/	/
Cc1cccc(OCc2ccc(C(=O)N3CCOCC3)o2)c1	7	-1	0	-5	/	/
Cc1ccc(CNC(=O)CCn2cc(-c3ccc(C)cc3)nc2-c2ccncc2)cc1	0	0	-1	5	/	/
O=C(Cn1ccc([N+](=O)[O-])n1)N1CCCCCC1	-13	2	3	9	/	/
O=C(N[C@@H](Cc1ccccc1)C(=O)NC1CCCCC1)c1ccco1	0	0	-5	/	/	/
CC(C)=CC(=O)NCCc1ccccc1	9	15*	/	57	75*	20*
Clc1ccc(-c2noc(CSc3nnc(Cc4cccs4)n3-c3ccccc3)n2)cc1	2	15*	1	-12	6	4
COc1cc(-c2ccccc2)nc(N)n1	/	3	14	47	/	/
CC[C@]1(C(=O)OC)[C@H]2C(=O)N(Cc3ccccc3)C(=O)[C@H]2[C@H]2CN=C(SCC3CC3)N21	-2	17*	-2	-6	30*	18*
SMILES	esBAF inh	GAA850 FXN act	Wnt bcat act	MITF act	GAA30 counter	GAA850 confirm
COc1cccc(C(=O)Oc2ccccc2/C=C\C(=O)c2cc3ccccc3o2)c1	/	7.8*	152*	-17	95*	45*
COc1ccc(S(=O)(=O)N2CCCN(S(=O)(=O)c3ccc(OC)c(C)c3)CC2)cc1C	-5	8.3*	-4	-3	30*	17*
O=c1cc(-c2ccccc2)oc2ccc(O)cc12	31	9.2*	59*	57	134*	42*
Brc1ccc(-c2csc(/N=C/N3CCCC3)n2)cc1	34	4	27	65	/	/
O=C(NC(=S)Nc1ccc(N2CCCC2)cc1)c1ccccc1[N+](=O)[O-]	18	8.8*	15	35	53*	13*
COc1cc(/C=N/Nc2ncnc3sc4c(c23)CCC4)ccc1O	/	20*	1	11	67*	20*
CC(C)NC(=O)Nc1cccc2c1O[C@H](CN(C)C(=O)NC1CCCCC1)[C@@H](C)CN([C@@H](C)CO)C2=O	4	/	/	/	/	/
O=S(=O)(c1cccs1)N1CCN(c2ccccc2F)CC1	0	7.7*	-2	7	12	7
CC(=O)OC1CCC2(C)C(COc3ccc4ccc(=O)oc4c3)C(C)(O)CCC2C1(C)C (configuration not stated)	7	12*	/	6	-4	17*
O=C(NCCCN1CCOCC1)c1cc(-c2ccc(F)cc2)on1	-5	9.9*	3	-28	48*	18*
CCC(=O)Nc1ccc2c(c1)OC[C@H](C)N(C(=O)C1CCC1)C[C@H](C)[C@@H](OC)CN(C)C2=O	7	/	/	/	/	/
CSc1nc2ccc(NC(=O)c3ccc(=O)[nH]c3)cc2s1	1	2	-2	-8	/	/
COc1ccc(CC(N)c2csc(NC(=O)Nc3ccccc3Oc3ccccc3)n2)cc1 (configuration not stated)	-2	8.1*	-2	/	2	7
Cc1ccnc(Nc2nc(-c3ccc(O)c(O)c3)cs2)c1	17	17*	8	/	91*	42*
O=C(NCc1ccccc1F)[C@H]1[C@H](CO)[C@H]2Cn3c(cccc3=O)[C@H]2N1CC1CCCC1	0	/	/	/	/	/
COc1ccc(C2=Nn3c(nnc3-c3ccco3)SC2)cc1OC	-9	10*	8	/	37*	20*
c1csc(CSc2nc3ccccc3s2)c1	/	7.7*	/	98*	122*	39*
C[C@H](CO)N1C[C@H](C)[C@@H](CN(C)Cc2ccc(F)cc2)Oc2ncc(-c3ccccc3F)cc2C1=O	-4	/	/	/	/	/
